Among the data in PubChem BioAssay are z-score and composite z-score values, retold here.

A short description of test [1]: compound effects on lung adenocarcinoma cell viability – A549, calcein-AM fluorescence, 48 h, basal, profiling panel (AID 1162). Further: test concentration not given here. The settings on record: higher = more signal.
Test [2] is described as follows: compound effects on differentiated 3T3-L1 adipocyte viability – cell-based, 3T3-L1 adipocytes, calcein-AM fluorescence, 48 h, basal, profiling panel (AID 1163). Further: test concentration not given here. The settings on record: 3T3-L1 adipocytes viability, higher = more signal.
The nature of test [3]: compound effects on hepatocellular carcinoma cell viability – HepG2, calcein-AM fluorescence, 48 h, basal, profiling panel (AID 1164). Further: test concentration not given here. The conditions noted are these: higher = more signal.
Test [4] is described as follows: compound effects on multiple myeloma cell viability – MM1S, calcein-AM fluorescence, 48 h, basal, profiling panel (AID 1165). Further: test concentration not given here. The conditions noted are these: higher = more signal.
Test [5] can be described thus: calcein-AM signal in unstimulated myeloma cells – cell-based, calcein-AM fluorescence, 48 h, PK04 Diversity Set, profiling panel (AID 1166).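 Further: cells grown under basal conditions without added stimulus; test concentration not given here.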 The conditions noted are these: RPMI8226 myeloma viability, higher = more signal.
The nature of test [6]: JC-1 mitochondrial signal, unstimulated HepG2 cells – cell-based, JC-1 fluorescence, 24 h, 100 nL compound, profiling panel (AID 1167). Further: test concentration not given here. The settings on record: HepG2 mitochondrial potential, higher = more signal.
Test [7] in a line: JC-1 mitochondrial signal, unstimulated adipocytes – cell-based, JC-1 fluorescence, 3T3-L1 adipocytes, 24 h, 100 nL compound, profiling panel (AID 1168). Further: test concentration not given here. The conditions noted are these: JC-1 mitochondrial fluorescence, higher = more signal, called active from +8 up or from −8 down.
Test [8] in a line: JC-1 mitochondrial signal, unstimulated myeloma cells – cell-based, JC-1 fluorescence, RPMI8226, 24 h, 100 nL compound, profiling panel (AID 1169). Further: test concentration not given here. The conditions noted are these: JC-1 mitochondrial potential fluorescence, higher = more signal.
Test [9] can be described thus: JC-1 mitochondrial signal, unstimulated MM1S myeloma – cell-based, JC-1 fluorescence, 24 h, 100 nL compound, profiling panel (AID 1170). Further: test concentration not given here. The settings on record: MM1S mitochondrial potential, higher = more signal.
Test [10] is described as follows: resazurin metabolic signal in A549 cells – cell-based, resazurin fluorescence, 24 h, PK04 Diversity Set, profiling panel (AID 1171). Further: test concentration not given here. The conditions noted are these: A549 viability, higher = more signal, called active from +8 up or from −8 down.
Test [11] is described as follows: resazurin metabolic signal in HepG2 cells – cell-based, resazurin fluorescence, 24 h, PK04 Diversity Set, profiling panel (AID 1172). Further: test concentration not given here. The conditions noted are these: HepG2 viability, higher = more signal. In general terms: Alamar Blue is a resazurin reagent that responds to reducing activity.
A short description of test [12]: budding yeast growth changes without added modifier – OD600, strain BY4716, 24 h, basal condition, primary screen (AID 1173). The settings on record: S. cerevisiae BY4716 growth, OD600, 24 h; higher = more signal, called active from +8 up or from −8 down.
Test [13] can be described thus: viability profiling in MM1S myeloma cells – cell-based, resazurin fluorescence, basal, 24 h, PK04 Diversity Set, profiling panel (AID 1174). Further: test concentration not given here. The conditions noted are these: higher = more signal, called active from +8 up or from −8 down.
Test [14] deals with Dihydroorotate dehydrogenase (quinone), mitochondrial (Plasmodium falciparum (isolate 3D7)) (UniProt Q08210). Briefly: inhibition of P. falciparum DHODH – biochemical, C-terminal His tag, absorbance 600 nm, primary screen (AID 1175).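 Further: recombinant parasite enzyme with a five histidine tag at its C terminus; test concentration not given here.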 The settings on record: PfDHODH enzyme, DCIP absorbance 600 nm; higher = more signal, called active from +8 up or from −8 down.
Chain of Dihydroorotate dehydrogenase (quinone), mitochondrial (Plasmodium falciparum (isolate 3D7)) (Q08210 whole entry, looked up): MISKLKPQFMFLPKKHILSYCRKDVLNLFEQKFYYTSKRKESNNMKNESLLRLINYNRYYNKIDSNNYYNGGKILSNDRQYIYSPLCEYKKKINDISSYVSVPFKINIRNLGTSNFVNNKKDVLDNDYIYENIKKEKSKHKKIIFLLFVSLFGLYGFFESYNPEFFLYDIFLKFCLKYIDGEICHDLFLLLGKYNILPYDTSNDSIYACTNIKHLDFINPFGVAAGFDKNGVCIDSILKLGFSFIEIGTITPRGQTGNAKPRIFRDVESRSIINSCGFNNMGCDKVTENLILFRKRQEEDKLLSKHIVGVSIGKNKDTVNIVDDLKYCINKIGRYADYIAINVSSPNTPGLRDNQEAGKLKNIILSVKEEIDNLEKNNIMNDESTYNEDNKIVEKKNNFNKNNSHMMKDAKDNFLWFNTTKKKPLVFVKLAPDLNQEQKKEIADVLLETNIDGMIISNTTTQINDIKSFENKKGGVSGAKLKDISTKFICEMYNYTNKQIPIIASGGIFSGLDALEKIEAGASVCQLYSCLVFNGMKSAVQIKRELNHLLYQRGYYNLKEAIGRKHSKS
Test [15] in a line: inhibition of PAO1 biofilm formation – strain PAO1, LB-PBS medium, absorbance 600 nm, primary screen (AID 1176). Further: test concentration not given here. The settings on record: P. aeruginosa PAO1 growth/biofilm, A600, 12 h; higher = more signal.
Test [16] can be described thus: growth modulation of vineyard yeast isolate – strain RM11-1a, OD600, basal, 24 h, primary screen (AID 1177).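 Further: cultures grown under basal conditions with no added stressor; test concentration not given here.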 The settings on record: S. cerevisiae RM11-1a growth, OD600, 24 h; higher = more signal, called active from +8 up or from −8 down.
A short description of test [17]: growth of efflux-deficient E. coli DRC39 – strain DRC39, OD650, 24 h, E. coli filamentation inducers, primary screen (AID 1178).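 Further: growth measured as culture turbidity by optical density at 650 nm; test concentration not given here.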 The conditions noted are these: E. coli DRC39 acrAB, higher = more signal, called active from +8 up or from −8 down.
Test [18] can be described thus: growth of efflux-deficient E. coli DRC39 – strain DRC39, OD650, 48 h, E. coli filamentation inducers, primary screen (AID 1179).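 Further: screen aims at cell division blockers that make cells filament.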 The conditions noted are these: E. coli DRC39 delta-acrAB growth, higher = more signal, called active from +8 up or from −8 down.
The nature of test [19]: viability profiling in RPMI8226 myeloma cells – cell-based, resazurin fluorescence, basal, 24 h, PK04 Diversity Set, profiling panel (AID 1180).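 Further: RPMI8826 multiple myeloma cell line at 5000 cells per well; test concentration not given here.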 The settings on record: higher = more signal.
Test [20] deals with E3 ubiquitin-protein ligase XIAP (Homo sapiens) (UniProt P98170). The experiment in a line: small molecules binding XIAP protein – biophysical, small-molecule microarray, fluorescence 635 nm, primary screen (AID 1181).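 Further: score merges 667 nm emission and signal to noise over triplicate slides.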 The settings on record: higher = more signal.
Chain of E3 ubiquitin-protein ligase XIAP (Homo sapiens) (P98170 whole entry, looked up): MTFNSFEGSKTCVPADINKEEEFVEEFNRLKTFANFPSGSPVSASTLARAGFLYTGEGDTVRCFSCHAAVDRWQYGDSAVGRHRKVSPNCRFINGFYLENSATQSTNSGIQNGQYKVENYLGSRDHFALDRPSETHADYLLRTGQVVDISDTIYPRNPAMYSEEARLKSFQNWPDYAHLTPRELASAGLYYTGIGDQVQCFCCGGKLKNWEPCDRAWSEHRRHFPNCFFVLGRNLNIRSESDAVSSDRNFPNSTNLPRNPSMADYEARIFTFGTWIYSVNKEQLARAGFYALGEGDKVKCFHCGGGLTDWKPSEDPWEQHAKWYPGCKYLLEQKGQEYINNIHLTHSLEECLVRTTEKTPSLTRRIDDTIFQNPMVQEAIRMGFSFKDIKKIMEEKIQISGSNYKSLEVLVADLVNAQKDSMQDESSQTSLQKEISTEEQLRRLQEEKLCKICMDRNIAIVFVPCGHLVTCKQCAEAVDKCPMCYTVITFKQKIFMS

Calls of active or inactive are those of the source. Unless noted, how the calls were made is not given here.

Regarding `COc1ccc(C(O)C2C=CC3C(=O)N(c4ccccc4)C(=O)C3N2Nc2ccccc2)cc1` (stereo not given), the z-score is -0.0572 in test [1]; -0.936 in test [2]; 0.204 in test [3]; 0.254 in [4]; 0.0459 in test [5]; -1.2 in test [6]. The z-score in test [7] is -0.233 (inactive); in test [8] it was -0.402; in [9], -0.626; in test [10], 0.117 (inactive); in [11], -0.377; in test [12], -2.39 (inactive). The z-score is -0.582 (inactive) in [13]; 0.571 (inactive) in [15]; -0.0179 (inactive) in test [16]; -0.519 (inactive) in [17]; -0.43 (inactive) in test [18]; -0.841 in test [19]. The composite z-score in test [14] was 0.618 (inactive); in test [20], 0.438.
Take `CC(C)C(=C=CC[C@@H](O)c1cccc(OCCO)c1)C[C@@H](O)c1ccccn1`: the z-score in test [1] is -0.171; in [2], -0.142; in test [3], -0.295; in test [4] it was -0.0369; in test [5], 0.128; in test [6] it was -0.0286. Besides, the z-score is -0.425 (inactive) in test [7]; -0.387 in [8]; -0.753 in test [9]; 1.22 (inactive) in test [10]; 0.828 in [11]; -1.02 (inactive) in [12]. The z-score in [13] is 0.642 (inactive); in test [15], -0.0342 (inactive); in test [16], 0.488 (inactive); in [17] it was 0.267 (inactive); in test [18], -0.158 (inactive); in test [19] it was 0.463. Besides, the composite z-score is -6.55 (inactive) in [14] and 0.127 in test [20].
Regarding `CCCCCN1CC=CC23O[C@@H]4C=CCOC(=O)[C@@H]4[C@H]2C(=O)N(CCO)[C@@H]3C1=O` (stereo not given in full), the z-score in test [1] was -0.479; in test [2], -0.609; in test [3] it was 0.0249; in test [4], 0.687; in test [5] it was -0.285; in [6], -0.607. In addition, the z-score in test [7] was 0.561 (inactive); in test [8], 0.174; in test [9] it was -0.15; in [10], -0.0273 (inactive); in test [11], 0.815; in test [12] it was 0.201 (inactive). The z-score in [13] is 0.0974 (inactive); in test [15], 0.398 (inactive); in test [16], -0.454 (inactive); in [17], -0.0666 (inactive); in test [18], -0.193 (inactive); in [19], 0.229. In addition, the composite z-score in [14] was -0.693 (inactive); in test [20], 0.307.
For `CC(C)CNC(=O)[C@@H]1c2ccccc2C(=O)N(C2CCCCC2)[C@H]1c1ccc(CO)cc1`, the z-score in [1] is 2.93; in test [2], 0.258; in [3], 1.41; in test [4], 0.0402; in [5], 0.424; in [6], 4.35. In addition, the z-score was 1.16 (inactive) in [7]; 0.301 in test [8]; -0.605 in test [9]; 2.26 (inactive) in [10]; 1.12 in test [11]; -0.664 (inactive) in test [12]. The z-score was 1.5 (inactive) in test [13]; 0.292 (inactive) in test [15]; -1.22 (inactive) in test [16]; 1.49 (inactive) in [17]; 1.59 (inactive) in test [18]; 1.34 in [19]. Further, the composite z-score was 0.246 (inactive) in test [14] and -0.234 in test [20].
Turning to `C=CCOC(=O)[C@H]1[C@@H]2C(=O)O[C@@H](c3ccccc3)[C@@H](c3ccccc3)N2[C@@H](c2ccc(OCCOC(=O)[C@H]3C[C@H]4C(=O)N[C@@H](CCCCNC(C)=O)C(=O)N4[C@H]3c3cccc(OCCO)c3)cc2)[C@]12C(=O)Nc1ccc(I)cc12`, the z-score was 0.0973 in test [1]; 1.5 in [2]; -0.621 in [3]; 0.035 in test [4]; -0.665 in test [5]; -1.91 in test [6]. The z-score in [7] was 0.622 (inactive); in test [8], -0.676; in test [9], -0.519; in [10], -0.342 (inactive); in [11] it was -0.821; in test [12], 1.2 (inactive). Also, the z-score in test [13] was -0.682 (inactive); in test [15] it was 2.63 (inactive); in test [16] it was 1.59 (inactive); in [17], -0.817 (inactive); in [18], -1.2 (inactive); in test [19], -0.538. The composite z-score in test [14] is 1.34 (inactive); in [20], -0.0228.
As to `O=C1c2ccccc2[C@](Cc2ccccc2I)(C(=O)NC2CC2)[C@H](c2ccc(CO)cc2)N1Cc1ccccc1C(F)(F)F`, the z-score in test [1] is 0.319; in [2], 0.865; in test [3], -0.0085; in [4] it was -0.645; in test [5] it was -2.83; in test [6], 0.476. Further, the z-score in test [7] is 0.347 (inactive); in test [8], -0.761; in [9], -0.154; in test [10], 0.272 (inactive); in test [11] it was -0.113; in test [12] it was -0.637 (inactive). Besides, the z-score in test [13] is 0.762 (inactive); in [15] it was 0.842 (inactive); in [16] it was 0.108 (inactive); in test [17], 0.169 (inactive); in test [18] it was -0.707 (inactive); in [19], 0.154. Besides, the values for the composite z-score in [14] and in [20] were 0.129 (inactive) and 0.125, respectively.
Regarding `COc1cc(NN2C(C(O)C3CCCCC3)C=CC3C(=O)N(C)C(=O)C32)cc(OC)c1OC` (stereo not given), the z-score in [1] is -0.536; in test [2], -0.0026; in test [3], -0.848; in test [4], -0.197; in [5], 0.436; in test [6] it was -0.326. Moreover, the z-score is -0.657 (inactive) in [7]; 0.316 in [8]; 0.144 in test [9]; -0.825 (inactive) in test [10]; -0.721 in [11]; 1.28 (inactive) in [12]. Besides, the z-score in test [13] was -1.43 (inactive); in test [15] it was 0.462 (inactive); in test [16], 0.668 (inactive); in [17], -0.276 (inactive); in [18] it was -0.498 (inactive); in test [19], -1.35. Also, the composite z-score in [14] was -0.187 (inactive); in [20] it was 0.279.
In the case of `CO[C@H]1O[C@H](CO)[C@@H](OC(=O)CCc2ccccc2)[C@H](OC(=O)c2cc3ccccc3[nH]2)[C@H]1OC(=O)c1cc2ccccc2[nH]1`, the z-score is 0.98 in test [1]; 0.679 in test [2]; 0.138 in test [3]; -2.82 in test [4]; -2.54 in test [5]; -2.04 in test [6]. For the same compound, the z-score in test [7] is 1.36 (inactive); in [8] it was -0.502; in [9], -1.1; in [10] it was -2.84 (inactive); in test [11], -1.4; in [12] it was -1.14 (inactive). In addition, the z-score was -2.09 (inactive) in test [13]; 1.38 (inactive) in test [15]; 0.033 (inactive) in test [16]; 0.367 (inactive) in [17]; 1.2 (inactive) in [18]; -2.49 in test [19]. In addition, the composite z-score in [14] was -1.62 (inactive); in [20] it was -0.156.
